Source: PubChem BioAssay (National Center for Advancing Translational Sciences (NCATS))
A selection: hits, their analogues and other compounds. The true share with any hit is near 21%.
AMA1 RON2 block: AMA1-RON2 (P. falciparum) interaction inhibition; AlphaScreen AMA1-biotinylated RON2 peptide binding; AID 720542; 0.2% of 360,000 active; Potency, µM (doses to about 58.2 µM), hits mostly inhibitors; further: nearly all actives have a fitted effect of over 45% in size
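AMA1 (3D7) with his tag at 25 nM final met compounds first, then biotinylated RON2 peptide at 25 nM; detection used donor plus acceptor beads, 10 µg/mL apiece, read by AlphaScreen after 30 min at room temperature.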
Pf growth 48h: inhibits P. falciparum growth in the first generation, 48 h; Potency, µM (doses to about 28.7 µM), most hits filed as inhibitors; 5.9% of 310,000 active; AID 504832; P. falciparum luciferase growth in erythrocytes, 48 h
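Growth was read as firefly luciferase luminescence after a 48 h, 37 C, 5% CO2 exposure of compounds to reporter-bearing P. falciparum cultures (0.1% parasitemia, 2% hematocrit final) in Albumax-supplemented RPMI 1640.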
Pf growth 96h: P. falciparum growth inhibition at 96 hour, primary screen for plastid delayed-death inhibitors. P. falciparum luciferase reporter growth, 96 h. Potency, µM (highest dose often 28.7 µM), usual class: inhibitors. 6.9% of 320,000 active
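Delayed-death screen, second-generation endpoint: infected erythrocytes, 2% hematocrit, 0.05% parasitemia final; 96 hours at 37 C, 5% CO2; luciferase detection reagent; luminescence decrease equals reduced growth.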
Shiga inhibitor: inhibitors of Shiga toxin in Vero cells. Vero cells, Shiga toxin protein synthesis inhibition reporter. inhibition, % at 38.7 µM. 9.2% of 290,000 active; in the data active means inhibition mostly above about 28%, no sharp cut-off; inactive means mostly below about 43%
HCV inh: blocks hepatitis C virus; Huh7.5.1 HCVcc-Cre infection, luciferase reporter, 44 h; Potency, µM (titrated, usually from 41.8 µM), actives largely listed as inhibitors; 3.4% of 340,000 active
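A cell-based infection assay in which seeded cells (1,000 per well) receive test compound after 4 h, are inoculated with HCVcc-Cre at approximately 0.5 moi, and are incubated 44 h before luminescence detection.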
Cycloheximide cs: counter-screen hit for Shiga toxin inhibitors, cycloheximide; max response, %; 12% of 300,000 active; cell reporter, cycloheximide protein synthesis inhibition counterscreen; AID 2314; in the data active means max response mostly above about 13%, no sharp cut-off; inactive means mostly below about 14%; further: read at 38.3 µM for the half of the compounds with a filed dose
Hits are given with their value; i = inactive; ? = inconclusive; nt = not tested or not shown; [ ] = remark or other dose. Unless noted, the call rests on the fitted dose curve; in most records, active means well fitted curve in the direction sought with a large enough effect; inconclusive means small, poorly fitted or top-dose-only effect, or another doubt; inactive means no such curve, though single readings can be large; an effect the other way counts as inactive or inconclusive.

SMILES	AMA1 RON2 block	Pf growth 48h	Pf growth 96h	Shiga inhibitor	HCV inh	Cycloheximide cs
Cc1cccc(NS(=O)(=O)c2cccc(C(=O)NCCCN3CCOCC3)c2)c1	i	i	i	nt	i	nt
O=C(c1cn(Cc2ccccc2)nc1-c1ccccc1)N1CCN(c2ccccn2)CC1	i	14.7µM	?	nt	?	nt
CCC(Oc1ccc(C)cc1)C(=O)Nc1ccccc1C(=O)N1CCOCC1 (stereo unspecified)	i	i	i	i	i	i
COc1ccc(OC)c(NC(=O)CS(=O)(=O)c2cn(CC(=O)N3CCOCC3)c3ccccc23)c1	i	?	?	i	i	i
COc1ccc(N=N/C(=C\O)C(=O)c2cccs2)cc1	i	i	i	58.0	i	39.1
Cc1cc(C)nc(SCCS(=O)(=O)Cc2ccccc2)n1	i	i	i	i	i	i
CCOc1ccccc1N1CCN(CC(=O)N(CC(C)C)c2c(N)n(CC(C)C)c(=O)[nH]c2=O)CC1	i	i	i	i	i	i
O=C(Nc1ccc(Cl)cc1)Nc1ccccn1	i	i	i	103	i	41
Clc1ccccc1Nc1nnc(-c2ccncc2)s1	i	i	i	28.3	i	40.8
C=C(C)COc1ccc(-c2n[nH]c(C)c2-c2ccc(OC)c(OC)c2)c(O)c1	i	?	?	i	12.6µM	i
O=C(N/N=C/c1c[nH]c2ccccc12)c1cccc(Cl)c1	i	i	?	46	?	47
Cc1ccc2nc3c(c(N)c2c1)CCN3C	i	i	?	i	?	i
CCOC(=O)c1c(C)n(C)c2cc(-c3ccc(F)cc3)c(O)cc12	i[11.6 µM]	7.4µM	i	i	i	i
O=C1NC2(CCCCC2)C(=O)N1/N=C/c1ccccc1Br	i	3.3µM	i	i	i	23
O=C(N/N=C/c1ccc2c(c1)OCO2)C(=O)Nc1cccc(Cl)c1	i	i	i	65.3	i	16.0
COc1ccc(CNC(=O)C2CCCN(C(=O)Nc3ccc(OC)cc3)C2)cc1 (stereo unspecified)	i	i	i	i	i	i
COC(=O)c1ccc([C@@H]2C[C@H]3CN(Cc4cccnc4)C(=O)[C@]34CCCN24)cc1	i	?	10.4µM	i	i	i
COc1ccc(Oc2nccc(-c3ccccc3)c2C#N)cc1	i	i	i	133	?	77
CCC1(C)Cc2ccccc2-c2nc(NCCCO)n(-c3ccccc3)c(=O)c21 (stereo unspecified)	i	nt	10.4µM	i	?	i
CCCCN1C(=O)C(=O)N(CC(=O)c2ccc3c(c2)CCCC3)C1=O	i	i	i	nt	i	nt
CCOc1ccc2c(c1)-c1c(ssc1=S)C(C)(C)N2C	10µM	i	nt	i	?	i
O=c1oc2cc(OCc3c(F)cccc3Cl)ccc2cc1-c1ccccn1	i	i	?	i	i	i
CCCCCN1CN(S(=O)(=O)c2cccs2)c2nc3ccccc3nc21	i	?	?	i	i	16
Cc1cccc(COCC(Cc2ccccc2)N2CCN(C(=O)c3cc(Cl)cc(Cl)c3)CCC2=O)c1 (stereo unspecified)	i	?	15µM	i	i[8.37 µM]	i
CC(C)c1ccc(NC(=O)NCc2ccccn2)cc1	i	i	i	68	i	33
SMILES	AMA1 RON2 block	Pf growth 48h	Pf growth 96h	Shiga inhibitor	HCV inh	Cycloheximide cs
COc1ccnc(Oc2ccc(F)cc2)c1C#N	i	i	i	i	i	i
CC(C)N1CCc2c(sc(NC(=O)CCS(=O)(=O)c3ccccc3)c2C#N)C1	i	i	?	i	?	i
COc1ccc(C(=O)O/N=C(\N)c2ccccc2)c(OC)c1	i	i	i	i	?	32
CC(C)(Oc1ccc(Cl)cc1)C(=O)NC1CC1	i	?	i	nt	i	nt
CCOc1cc(CNCCN2CCOCC2)ccc1OCc1ccccc1Cl	i	?	?	i	2.82µM	i
CCCCC[C@@H](C)N1C[C@@H](COCc2ccccc2)Oc2cc(N3CCC[C@@H]3CO)ccc2S1(=O)=O	i	nt	nt	nt	nt	nt
COc1ccc(C2=NOC(C(=O)N3CCCc4ccccc43)C2)cc1 (stereo unspecified)	i	i	i	i	i	22.6
Cn1c(=O)n(C)c2cc(NC(=O)Cc3ccccc3[N+](=O)[O-])ccc21	i	i	?	i	i	i
Cc1ccc(OCC(=O)Nc2ccc3c(c2)nc(CCN2CCC(C)CC2)n3C)cc1	i	?	?	i	12.6µM	i
CC(NCCCOc1cccc2ccccc12)c1ccccc1 (stereo unspecified)	i	?	?	nt	?	i
CCOC(=O)C1CCN(C(=O)c2ccc(C)o2)CC1	i	nt	nt	nt	i	nt
COCCCNC(=S)N1CCCN(c2nc3cc(C)c(C)cc3cc2C#N)CC1	i	?	i	i	22µM	i
S=C(NCCc1ccccc1)Nc1ccc(Br)cc1	i	i	i	i	i	53
CCN(CC)c1ccc(/C=N/NC(=O)CC(C)C)cc1	i	i	?	47	i	47
COc1cccc2c1cc1c(=O)n(CC(=O)NCc3ccccn3)nc(C)n12	i	i	i	i	i	i
COc1cc(NC(=O)c2oc3ccccc3c2C)ccc1NC(=O)c1ccco1	i	i	i	63	i	29
O=C1N(Cc2cccnc2)C[C@@H]2C[C@@H](c3ccc(C(F)(F)F)cc3)N3CCC[C@@]123	i	?	?	i	i	i
COc1cc(C(=O)NC(c2ccccc2)c2ccccc2)cc(OC)c1OC	i	?	i	i	i	i
CC(C)C(=O)NC(=S)N1CCc2ccccc21	i	i	i	i	i	i
CC(=O)c1cccc(NC(=O)NC(C)c2ccc3c(c2)OCO3)c1 (stereo unspecified)	i	i	i	i	i	i
O=C(Cn1nc(C(F)(F)F)c2c1CCC2)NCc1ccc(Cl)cc1	i	i	i	i	i	i
CCOC(=O)c1cnc(SCc2ccc(C(C)(C)C)cc2)nc1N	i	?	?	i	?	i
O=c1oc(-c2ccccc2)cc(Cl)c1Cl	i	i	i	i	?	i
CC(C)CCOCC(=O)Nc1cccc(C(=O)O)c1	i	i	i	120.4	i	105.1
Cc1ccc(NC(=S)NCCc2ccc(S(N)(=O)=O)cc2)cc1C	i	i	i	i	?	i
